Measured values taken from the supplement of paper PMC13380429.

Columns and labels:
[1] = test system: Vero E6 infected with SARS-CoV-2; assay: morphology score (similarity to uninfected cells); higher = more like uninfected cells; details: 24 h
[2] = test system: Vero E6 infected with SARS-CoV-2; assay: SARS-CoV-2 infection rate relative to infected DMSO; higher = more infection, active = 60 or less; details: 24 h

SMILES	morphology score [1]	SARS-CoV-2 infection rate [2]
OCC(O)CN1CCN(c2ccccc2)CC1 (stereo not drawn) [dropropizine] (10 µM)	0.106	103% (inactive)
CCCCN1CCC(CNC(=O)c2c3n(c4ccccc24)CCCO3)CC1 [piboserod] (10 µM)	0.132	92.5% (inactive)
Cc1cccc(C)c1OCC(C)N (stereo not drawn) [mexiletine] (10 µM)	-0.0725	112% (inactive)
C[C@H](C[C@H](N)C(=O)O)C(=O)O (10 µM)	0.0497	108% (inactive)
C=CC(=O)Nc1cccc(Oc2nc(Nc3ccc(N4CCN(C)CC4)cc3OC)ncc2Cl)c1 (0.833333 µM)	-0.0953	115% (inactive)
C[C@@H]1CN(Cc2ncccn2)C[C@H]1c1nc2c(cnn2C2CCOCC2)c(=O)[nH]1 (10 µM)	0.11	108% (inactive)
OC[C@H]1O[C@H]([S-])[C@H](O)[C@@H](O)[C@@H]1O.[Au+] [aurothioglucose] (10 µM)	-0.0654	110% (inactive)
C=C1CC[C@H](O)C/C1=C/C=C1\CCC[C@]2(C)[C@@H]([C@H](C)CCCC(C)C)CC[C@@H]12 [cholecalciferol] (10 µM)	-0.0066	96.5% (inactive)
O=C1C(=C(O)/C=C/c2ccc(O)cc2)C(=O)[C@@](O)([C@@H]2O[C@H](CO)[C@@H](O)[C@H](O)[C@H]2O)C(=O)[C@H]1[C@@H]1O[C@H](CO)[C@@H](O)[C@H](O)[C@H]1O (10 µM)	0.0573	104% (inactive)
O=C(NCc1ccccc1)OCCO [buramate] (10 µM)	0.237	84.5% (inactive)
COc1cc2c(c(OC)c1OC)-c1c(cc3c(c1OC)OCO3)CC(C)C(C)C2 (stereo not drawn) [schisandrin-B] (10 µM)	0.244	99.5% (inactive)
CO/N=C(\C(=O)N[C@@H]1C(=O)N2C(C(=O)O)=C(CSC(=O)c3ccco3)CS[C@H]12)c1csc(N)n1 (10 µM)	0.156	104% (inactive)
COC(=O)Nc1nc2cc(C(=O)c3ccc(F)cc3)ccc2[nH]1 [flubendazole] (10 µM)	0.13	98% (inactive)
C[C@@H]1CCN(C(=O)CC#N)C[C@@H]1N(C)c1ncnc2[nH]ccc12 (10 µM)	0.281	106% (inactive)
C[N+]1(C)[C@@H]2CC[C@H]1C[C@@H](OC(=O)C(CO)c1ccccc1)C2 (stereo partly drawn) [methylatropine-nitrate] (10 µM)	0.131	104% (inactive)
CC(C)(C)n1nc(-c2cccc3ccccc23)c2c(N)ncnc21 [1-naphthyl-PP1] (0.833333 µM)	0.129	96.5% (inactive)
CC(C)(O)C(=O)N1CCN(c2ccc(C(F)(F)F)c(C3=C(c4c[nH]c5ccccc45)C(=O)NC3=O)c2)CC1 (0.833333 µM)	-0.201	108% (inactive)
COc1ccc(C(=O)C2CCN(CC(=O)N(Cc3nc4c(c(=O)[nH]3)COCC4)CC3CC3)CC2)cc1 (10 µM)	0.165	102% (inactive)
CC(=O)OCC(=O)[C@@]1(O)CC[C@H]2[C@@H]3CCC4=CC(=O)CC[C@]4(C)[C@H]3[C@@H](O)C[C@@]21C [hydrocortisone-acetate] (10 µM)	-0.00868	110% (inactive)
CN(C)CCC(c1ccc(Br)cc1)c1ccccn1 (stereo not drawn) [brompheniramine] (10 µM)	-0.0213	106% (inactive)
CC(=O)N1CCC(C(=O)N(CCCN2CCC(Cc3ccc(C(N)=O)cc3)CC2)c2ccc(C)c(Cl)c2)CC1 (10 µM)	0.0284	107% (inactive)
CC1(C)S[C@@H]2[C@H](NC(=O)[C@H](NC(=O)N3CCN(S(C)(=O)=O)C3=O)c3ccccc3)C(=O)N2[C@H]1C(=O)O [mezlocillin] (10 µM)	0.0709	97% (inactive)
C[C@@H]1NC(=O)[C@@H](N)CNC(=O)[C@H](C2CCNC(=N)N2)NC(=O)/C(=C/NC(N)=O)NC(=O)[C@H](CNC(=O)CC(N)CCCN)NC1=O.N=C1NCC[C@H]([C@@H]2NC(=O)/C(=C/NC(N)=O)NC(=O)[C@H](CNC(=O)C[C@@H](N)CCCN)NC(=O)[C@H](CO)NC(=O)[C@@H](N)CNC2=O)N1 [capreomycin] (10 µM)	0.148	100% (inactive)
CSc1ccc(C(=O)N[C@@H]2CCCC[C@@H]2NC(=O)CNC(=O)c2cc(C(F)(F)F)ccc2NC(=O)NC(C)C)cc1 (10 µM)	0.07	93.5% (inactive)
